Screening results: PubChem, Center for Chemical Genomics, University of Michigan
Many of the other results were omitted from the sample, so hits are more common in it than they were.
Dicer processing = human Dicer pre-microRNA cleavage inhibition | z-score at 25 µM | Q9UPY3 | AID 1347074 | cat-ELCCA pre-miR-21 Dicer processing, chemiluminescence; active compounds read high | 47,000 tested, 6% active; in the data active = z-score above about 3, passing the limit was not always enough;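 note: plate controls were vehicle for no effect and no enzyme for full effect; higher signal means more uncleaved substrate so more Dicer inhibition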
Target sequence (Q9UPY3 whole entry, looked up): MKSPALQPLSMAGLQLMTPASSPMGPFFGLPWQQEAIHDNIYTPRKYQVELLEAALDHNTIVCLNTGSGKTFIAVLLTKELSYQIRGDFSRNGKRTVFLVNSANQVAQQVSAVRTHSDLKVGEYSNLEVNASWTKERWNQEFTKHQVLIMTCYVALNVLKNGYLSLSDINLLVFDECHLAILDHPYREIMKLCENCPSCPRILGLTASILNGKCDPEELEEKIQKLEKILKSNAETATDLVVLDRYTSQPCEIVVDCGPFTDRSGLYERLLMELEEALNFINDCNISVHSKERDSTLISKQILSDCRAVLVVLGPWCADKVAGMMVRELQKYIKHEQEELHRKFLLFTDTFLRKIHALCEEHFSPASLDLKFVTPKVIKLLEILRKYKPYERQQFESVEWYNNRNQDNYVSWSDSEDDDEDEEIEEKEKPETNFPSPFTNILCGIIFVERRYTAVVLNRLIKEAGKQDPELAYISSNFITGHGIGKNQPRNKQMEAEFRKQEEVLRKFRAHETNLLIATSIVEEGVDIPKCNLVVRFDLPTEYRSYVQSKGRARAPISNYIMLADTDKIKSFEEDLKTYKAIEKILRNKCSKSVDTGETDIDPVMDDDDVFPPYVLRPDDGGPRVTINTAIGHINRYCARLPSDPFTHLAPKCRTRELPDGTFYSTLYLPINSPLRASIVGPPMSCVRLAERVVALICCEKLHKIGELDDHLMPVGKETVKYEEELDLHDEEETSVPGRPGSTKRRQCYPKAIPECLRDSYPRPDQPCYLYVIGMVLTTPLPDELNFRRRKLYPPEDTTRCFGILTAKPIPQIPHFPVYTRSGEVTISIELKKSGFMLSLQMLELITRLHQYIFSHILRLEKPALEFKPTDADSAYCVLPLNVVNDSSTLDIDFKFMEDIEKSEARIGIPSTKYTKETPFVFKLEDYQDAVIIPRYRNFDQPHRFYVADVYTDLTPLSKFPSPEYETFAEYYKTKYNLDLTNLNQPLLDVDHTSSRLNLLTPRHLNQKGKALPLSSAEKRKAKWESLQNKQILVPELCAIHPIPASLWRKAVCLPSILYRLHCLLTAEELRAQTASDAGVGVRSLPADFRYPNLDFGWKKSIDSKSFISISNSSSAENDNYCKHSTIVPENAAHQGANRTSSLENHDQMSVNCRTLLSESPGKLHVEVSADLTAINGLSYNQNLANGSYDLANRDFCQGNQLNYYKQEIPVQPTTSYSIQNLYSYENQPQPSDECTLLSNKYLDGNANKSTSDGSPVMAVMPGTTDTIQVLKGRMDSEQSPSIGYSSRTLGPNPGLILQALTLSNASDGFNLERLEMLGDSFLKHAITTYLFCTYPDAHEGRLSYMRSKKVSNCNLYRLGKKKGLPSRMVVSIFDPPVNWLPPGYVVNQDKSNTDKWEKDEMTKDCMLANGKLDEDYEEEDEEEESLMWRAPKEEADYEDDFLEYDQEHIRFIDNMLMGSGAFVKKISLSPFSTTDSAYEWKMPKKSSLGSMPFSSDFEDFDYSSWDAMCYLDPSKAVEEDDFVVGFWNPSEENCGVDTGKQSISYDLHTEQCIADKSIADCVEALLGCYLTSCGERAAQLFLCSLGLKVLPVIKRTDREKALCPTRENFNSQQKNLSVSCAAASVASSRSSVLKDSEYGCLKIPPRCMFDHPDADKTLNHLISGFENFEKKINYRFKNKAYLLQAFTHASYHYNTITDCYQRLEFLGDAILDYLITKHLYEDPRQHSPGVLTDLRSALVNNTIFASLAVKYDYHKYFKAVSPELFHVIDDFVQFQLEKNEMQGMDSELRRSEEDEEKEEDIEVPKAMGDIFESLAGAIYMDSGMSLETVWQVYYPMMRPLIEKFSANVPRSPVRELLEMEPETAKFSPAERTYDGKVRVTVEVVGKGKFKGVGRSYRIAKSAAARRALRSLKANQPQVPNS
Numbers without * were called inactive.

Screening O=c1oc(/C=C/c2ccco2)nc2ccccc12 returned Dicer processing 18*.
Screening N/C(=N\O)c1ccc(C2OCCO2)cc1 returned Dicer processing 0.6.
Screening Cc1cc2n(n1)C(c1ccc(N3CCCC3)cc1)Nc1ccccc1-2 (configuration not stated) returned Dicer processing 4.5*.
Screening CC1CCc2c(sc3nnn(CC(=O)N4CCCCC4)c(=O)c23)C1 (configuration not stated) returned Dicer processing 2.
`Cc1ccc(C)n1-c1cc(C(=O)O)cc(C(=O)O)c1` gave Dicer processing 11*.
For CCc1c(C)nc(N2CCOCC2)[nH]c1=O the results were Dicer processing -0.93.
CCOC(=O)C1=C(C)NC2=C(C(=O)CC(c3ccccc3)C2)C1c1ccc(C)o1 (configuration not stated) was read as Dicer processing 1.2.
For Nc1ccc(-c2nnc(Nc3ccccc3C(F)(F)F)s2)cc1 the results were Dicer processing 3.6*.
For CCC(C)OC(=O)c1c(NC(=O)c2nc3nc(C)cc(C(F)F)n3n2)sc2c1CCCC2 (configuration not stated) the results were Dicer processing 2.5.
COc1ccc(OC(=O)Nc2ccc(Cc3ccc(NC(=O)Oc4ccc(OC)cc4)cc3)cc2)cc1 was read as Dicer processing 2.5.
OCc1nc2ccccc2n1Cc1ccccc1Cl was read as Dicer processing -0.29.
For CCOc1ccsc1C(=O)NNC(=O)C1CC1 the results were Dicer processing 0.21.
For Cc1cc(=O)oc2cc(OS(=O)(=O)c3cc(Cl)c(Cl)cc3Cl)c(Cl)cc12 the results were Dicer processing 2.9.
For O=C(Cn1cncn1)c1ccccc1Cl the results were Dicer processing -0.27.
Screening CC(=O)O/N=C(\C)c1sc2ccc(Cl)cc2c1C returned Dicer processing -0.19.
Screening Cc1cn2c3ccccc3n(CCN3CCCC3)c2n1 returned Dicer processing 0.49.
For O=C(O)CCC1=NN2C=Nc3sc4c(c3C2NC1=O)CCCC4 (configuration not stated) the results were Dicer processing 3.3*.
O=C(NCc1ccco1)Oc1ccccc1 was read as Dicer processing 1.2.
`C[n+]1cn(CC(O)COc2cccc(Cl)c2)c2ccccc21` (configuration not stated) gave Dicer processing -0.35.
Screening COc1cccc(-c2nc(-c3ccncc3)no2)c1OC returned Dicer processing 2.5.
Screening CN(C)/C=N/C(=S)Nc1cccc(F)c1 returned Dicer processing -1.1.
O=C(c1sc2cc(Cl)ccc2c1Cl)N1CCCCC1 was read as Dicer processing -0.54.
`Cc1nn(C)c(NC(=O)c2ccc(Cl)cc2)c1Br` gave Dicer processing 1.6.
`Cc1sc2c(c1C)C(=O)/C(=C\Nc1ccccc1Cl)S(=O)(=O)N2C` gave Dicer processing 4.8*.
For Cc1ccsc1/C=C/c1noc(-c2ccccc2O)n1 the results were Dicer processing 3.3*.
O=S(=O)(NNc1ncccc1-n1cccc1)c1ccc(Cl)c(Cl)c1 was read as Dicer processing 1.6.
Cn1c(-c2ccc3nc(-c4ccc(N)cc4)[nH]c3c2)nc2cc(N)ccc21 was read as Dicer processing 5.7*.
Screening COc1ccc(Nc2nc(-c3cccnc3)cs2)cc1 returned Dicer processing 1.6.
For COC(=O)C1=C(C)N=C2SC(C)C(=O)N2C1c1ccc(Cl)cc1 (configuration not stated) the results were Dicer processing 2.
For CC(C)(C)C1=CC(=O)C(C(C)(C)C)=CC1=O the results were Dicer processing 1.3.
`O=c1cc(-c2ccccc2)nc2nc(C(F)(F)F)[nH]n12` gave Dicer processing -2.4.
Screening CCOC(=O)Nc1ccc2c(c1)N(C(=O)N1CCN(C)CC1)c1ccccc1CC2 returned Dicer processing 1.2.
CCOC(=O)C(NC(=O)c1cccc(C)c1)(Nc1cccc(C)n1)C(F)(F)F (configuration not stated) was read as Dicer processing -1.6.
O=C(NNS(=O)(=O)c1ccc(-c2ccccn2)s1)Nc1cccc(Cl)c1 was read as Dicer processing 4*.
Screening CCc1cc(C(=O)c2ccc(OC)cc2)c(NC(=O)COc2ccccc2)s1 returned Dicer processing -2.1.
Screening CC(=O)n1nc(-c2cccnc2)nc1N returned Dicer processing 5.5*.
Cc1ccc(-c2nc(N)sc2C)cc1 was read as Dicer processing 0.07.
For O=C1Nc2ccccc2C1(O)C(F)(F)F (configuration not stated) the results were Dicer processing -0.46.
CC1CC(=O)N(Cc2ccc(Cl)cc2)C(=O)C1 was read as Dicer processing 4.7*.
For Cc1ccc(C2C3=C(CC(c4ccc(Cl)cc4)CC3=O)Nc3ncnn32)cc1 (configuration not stated) the results were Dicer processing 0.34.
`Cc1ccc(S(=O)(=O)NCc2cccnc2)cc1-c1nnc2c3ccccc3c(C)nn12` gave Dicer processing 0.95.
COc1ccc(-c2ccc(C#N)c(SCc3ccncc3)n2)cc1 was read as Dicer processing -0.07.
Screening CCCCNC(=O)Nc1ccccc1SCC(O)Cn1ccc(C(F)(F)F)n1 (configuration not stated) returned Dicer processing 0.59.
CC(C)(C)n1cnc2cc(NCc3ccco3)ccc21 was read as Dicer processing 2.6.
Screening CCOc1ccc(S(=O)(=O)N2CCSC2c2cc(OC)ccc2OC)cc1 (configuration not stated) returned Dicer processing 4.8*.
Cc1cc2n(n1)C(c1ccc(N(C)C)cc1)Nc1ccccc1-2 (configuration not stated) was read as Dicer processing 1.3.
For COc1ccc(Nc2nc(N)nc(CSc3ncccn3)n2)cc1 the results were Dicer processing 1.2.
For O=C(O)C1CC(=O)N(c2ccc(-c3csnn3)cc2)C1 (configuration not stated) the results were Dicer processing -0.35.
Screening CC(C)c1ccc(NC(=O)CSc2ncc(-c3ccc(Cl)cc3)o2)cc1 returned Dicer processing -0.25.
For O=C(O)CCC(=O)c1ccc2c(c1)OCCCO2 the results were Dicer processing 1.2.
Screening C=CCn1c(COc2ccc(Cl)cc2C)n[nH]c1=S returned Dicer processing -1.3.
`Fc1ccc(-c2cn3cc(Cc4ccccc4Cl)sc3n2)cc1` gave Dicer processing 0.06.
For CC1(C)Cc2nc(N3CCCC3)c(C#N)cc2CO1 the results were Dicer processing -1.8.
Screening CN(C)/C=N/NC(=O)Cn1nnc(-c2ccc(C(F)(F)F)cc2)n1 returned Dicer processing -1.
`O=S(=O)(CCSc1ncn[nH]1)c1nc2ccccc2s1` gave Dicer processing 4.6.
Screening FC(F)(F)c1cc(N2N=NC3C4CC(C5CCCC54)C32N2CCOCC2)cc(C(F)(F)F)c1 (configuration not stated) returned Dicer processing -0.03.
Cc1nn2c3c(cnc2c1-c1ccc(F)cc1)C(=O)CC(c1ccc(F)cc1)C3 (configuration not stated) was read as Dicer processing 0.07.
Screening CC(C)S(=O)(=O)c1csc(NC(=O)N=S(C)(=O)c2ccc(Cl)cc2)c1Cl (configuration not stated) returned Dicer processing -0.93.
O=C(CN1C(=O)c2cccc3cccc1c23)NCCSCc1ccco1 was read as Dicer processing -0.57.
Screening CCCOc1ccccc1C1C(C(=O)OCC)=C(C)NC2=C1C(=O)CC(c1ccccc1)C2 (configuration not stated) returned Dicer processing 0.08.
